Rows were chosen to be rich in hits. Some 2.4% of all compounds tested hit in one or more screens of this group.
Pol iota inh: DNA polymerase iota (human) inhibition. Potency, µM (highest dose often 115 µM), inactives show top-dose activity, negative = inhibition, most hits filed as inhibitors. AID 588590. Q9UNA4. Pol iota fluorescent replication assay, 10 min. hit rate 1% among 390,000
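Fluorescent replication assay read twice, at 0 min and 10 min after adding 50 nM (final) substrate. Enzyme (10 nM) and compounds were first incubated 15 min at room temperature; enzyme-free buffer wells were negative controls.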
FEN1 inh: human FEN1 inhibition; Recombinant FEN1 flap cleavage, fluorescence, 15 min; Potency, µM (titrated, usually from 114 µM), inactives show at the highest dose activity change, negative = inhibition, usual class: inhibitors; P39748; AID 588795; hit rate 0.35% among 390,000; note: % is set by controls: 0 for no effect and ±100 for the full control effect; nearly all actives have a fitted effect of over 65% in size
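Read-out was taken twice, immediately and after 15 min, following addition of 50 nM substrate to 10 nM FEN1 that had sat with test compound for 15 min at room temperature. Curves came from a four-parameter Hill model.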
WRN inhibitor: blocks human WRN helicase | Q14191 | WRN helicase unwinding, fluorescent forked duplex, kinetic | Potency, µM (highest dose often 114 µM), inactives show at the highest dose activity change, negative = inhibition, most hits filed as inhibitors | hit rate 0.46% among 360,000 | AID 651768; note: % is set by controls: 0 for no effect and ±100 for the full control effect; nearly all actives have a fitted effect of over 55% in size
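Kinetic red-fluorescence monitoring (525/598 nm) tracks WRN helicase activity after 100 nM fluorophore-quencher forked duplex and 2 mM ATP are added to 20 nM enzyme pretreated 15 min at room temperature with compound.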
Pol beta inh: DNA polymerase beta (human) inhibition | P06746 | Potency, µM (highest dose often 114 µM), for inactives: top-dose activity change, negative = inhibition, usual class: inhibitors | Pol beta primer extension/strand displacement, fluorescence kinetic | hit rate 1.3% among 340,000; note: % is set by controls: 0 for no effect and ±100 for the full control effect
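10 nM enzyme + cpd, 15 min RT; start with substrate 50 nM final; read 0 min and after 10 min RT. Corrected, normalized data; 4-parameter Hill curve fit.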
POLH inh: inhibitors of human DNA polymerase eta; Q9Y253; recombinant Pol eta, fluorescent DNA replication assay; Potency, µM (titrated, usually from 114 µM), inactives show top-dose activity change, negative = inhibition, hits mostly inhibitors; hit rate 1.2% among 390,000; AID 588591; note: % is set by controls: 0 for no effect and ±100 for the full control effect
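Pol eta at 10 nM preincubated with compounds 15 min at room temperature; reaction started with fluorescent substrate (50 nM final) and read kinetically at 0 and 10 min.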
Pol kappa inh: DNA polymerase kappa (human) inhibition | purified Pol kappa, fluorescent DNA synthesis assay, 10 min | Q9UBT6 | hit rate 0.53% among 400,000 | Potency, µM (top dose mostly 107 µM), for the others: at the highest dose activity, negative = inhibition, hits mostly inhibitors; note: % is set by controls: 0 for no effect and ±100 for the full control effect
Target sequence (Q9UBT6 whole entry, looked up): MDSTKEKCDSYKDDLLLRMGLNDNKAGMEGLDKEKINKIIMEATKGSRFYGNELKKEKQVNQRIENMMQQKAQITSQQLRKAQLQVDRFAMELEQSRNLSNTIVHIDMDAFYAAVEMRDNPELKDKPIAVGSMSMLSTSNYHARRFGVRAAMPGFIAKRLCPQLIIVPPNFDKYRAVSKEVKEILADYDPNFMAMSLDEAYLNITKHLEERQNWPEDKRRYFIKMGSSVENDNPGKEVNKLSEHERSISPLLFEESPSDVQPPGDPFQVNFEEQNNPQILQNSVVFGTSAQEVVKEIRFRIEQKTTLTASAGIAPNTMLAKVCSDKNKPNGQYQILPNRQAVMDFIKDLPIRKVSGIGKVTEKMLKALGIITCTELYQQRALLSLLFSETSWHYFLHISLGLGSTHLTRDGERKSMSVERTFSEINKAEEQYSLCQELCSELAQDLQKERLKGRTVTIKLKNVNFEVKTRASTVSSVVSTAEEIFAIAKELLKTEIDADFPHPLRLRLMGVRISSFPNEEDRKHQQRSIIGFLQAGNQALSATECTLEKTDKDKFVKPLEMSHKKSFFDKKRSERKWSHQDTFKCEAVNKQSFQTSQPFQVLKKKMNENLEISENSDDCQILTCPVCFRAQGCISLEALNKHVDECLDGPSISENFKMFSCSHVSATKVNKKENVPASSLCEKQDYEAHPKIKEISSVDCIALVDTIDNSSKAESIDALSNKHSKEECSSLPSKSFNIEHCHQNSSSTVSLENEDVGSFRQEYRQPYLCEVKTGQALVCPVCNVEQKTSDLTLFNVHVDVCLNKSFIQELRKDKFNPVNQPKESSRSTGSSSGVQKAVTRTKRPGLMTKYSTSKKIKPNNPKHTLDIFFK
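Pol kappa 10 nM + cpd, 15 min RT; start w/ substrate 50 nM final; fluorescence kinetic read, 0 and 10 min. Neg ctrl: buffer, no enzyme.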
* = called active by the depositor; ? = inconclusive; · = not tested or not shown; [ ] = dose if it differs, or a comment. Calls come from the whole dose curve; as a rule, active = well fitted curve in the direction sought with a large enough effect; inconclusive = small, poorly fitted or top-dose-only effect, or another doubt; inactive = no such curve, though single readings can be large; an effect the other way counts as inactive or inconclusive. Potency is the fitted concentration of half-maximal effect.

SMILES	Pol iota inh	FEN1 inh	WRN inhibitor	Pol beta inh	POLH inh	Pol kappa inh
O=C(O)COc1ccc(/C=C/C(=O)c2ccc(C3CCCCC3)cc2)cc1	?	0%	?	?	40µM*	-6%
COc1ccc(N2Cc3cccc(C(=O)NC(C)CCc4ccco4)c3C2=O)cc1 (configuration not stated)	?	?	35µM*	7.9µM*	22µM*	?
CCN(CC)CCOc1c(Br)ccc2c1sc1nc3n(c(=O)c12)CCC3	?	50µM*	8%[57.1 µM]	-12%	3%	2%
Cc1ccc(C(=O)NCC(=O)OCC(=O)c2c(N)n(C)c(=O)n(C)c2=O)s1	?	6%	-4%[57.1 µM]	35µM*	?	-6%
COc1ccc(NC(=O)CSc2nc3n[nH]c(C)c3c(=N)n2-c2ccc(Cl)c(C)c2)cc1OC	35%	-9%	-5%	3.5µM*	50µM*	7%
CN(C(=O)CSc1nc2ccc(NC(=O)c3ccc(F)cc3)cc2s1)c1ccccc1	22%	-7%	·	11%	-14%	-3%
Cc1cc(=O)[nH]c(N/N=C/c2ccco2)n1	12%	8%	-11%	-16%	-5%	-6%
Cc1ccc(OCC(=O)Nc2ccc(NC(=O)c3ccco3)cc2)c(C)c1	?	-2%	-5%	28µM*	?	-6%
O=C(N/N=C/c1ccc2c(c1)OCO2)c1cc(-c2ccco2)nc2ccccc12	3.2µM*	11%	-6%[11.6 µM]	·	?	?
Cc1cc(C(=O)COC(=O)Cc2ccc(Cl)cc2)c(C)n1C	35µM*	-4%	-23%	·	?	?
CC1=CC(=O)c2ccccc2C1=O	?	1%	7%	-1%	?	9%
O=C(CSc1nc2ccc(Cl)cc2[nH]1)NCc1ccco1	9%	-3%	?	-12%	5%	-16%
Cc1cc(C)cc(NS(=O)(=O)c2ccc3[nH]cc(C(=O)NCCc4ccccc4)c(=O)c3c2)c1	-1%	-1%	·	2%	-6%	5%
O=C(Cc1ccccc1)N/N=C/c1ccc(OCC(=O)Nc2ccccc2)cc1	-11%	7%	-22%	28µM*	?	-9%
CS(=O)(=O)N(CC(=O)NCCSCc1ccccc1)c1ccccc1F	34%	-4%	-5%	2%	-18%	-7%
CCOC(=O)c1cc2c(=O)n3ccccc3nc2n(Cc2ccco2)c1=NC(=O)c1cccc(C)c1	?	0%	·	-13%	-3%	-27%
O/N=C(/CI)c1ccc2ccccc2c1	-14%	?	·	·	·	2%
O=Cc1c(-c2ccc(Cl)cc2)oc2ccc(O)cc12	?	-18%	?	·	45µM*	?
COc1cccc2c1C(=O)c1c(O)c3c(c(O)c1C2=O)C[C@@](O)(C(=O)CO)C[C@@H]3O[C@H]1C[C@H](N)[C@@H](O)[C@H](C)O1	40µM*	?	56µM*	·	?	?
O=c1c(-c2ccc(O)cc2O)coc2cc(O)cc(O)c12	?	3%	1%[11.6 µM]	32µM*	?	?
CC1=CC(c2ccccc2)n2nc(N3C(=O)CCC3=O)nc2N1 (configuration not stated)	21%	7%	9%	9%	-7%	-8%
NS(=O)(=O)c1ccc(NC(=O)c2cnn3c2NC(=C2CC2)C=C3C(F)F)cc1	?	-4%	·	·	·	-35%
CCOC(=O)C1=C(OCc2ccc(Cl)cc2)C2C=C(C)C=CC2N=C1 (configuration not stated)	-12%	-3%	-21%	45µM*	-4%	-5%
CN(C)c1ccc(-c2nc(NC3CCNCC3)c3ccccc3n2)cc1	·	·	·	·	·	32µM*
C=CCn1c(COc2ccccc2-c2ccccc2)nnc1SCC(=O)NC(=O)NCc1ccco1	?	6%	1%	-15%	-10%	-5%

Screening results from PubChem.
